# Bioassay records as filed in PubChem BioAssay.
# A selection: hits, their analogues and other compounds. The true share with any hit is near 4.8%.
# APP transl inh: inhibitors of APP translation via 5'UTR reporter, primary screen, APP 5'UTR luciferase, SH-SY5Y cells | inhibition, % at 2 µM | SH-SY5Y APP 5'UTR-luciferase reporter, luminescence | actives 0.82% (n = 190,000);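 active = inhibition above a set limit, derived from the sample mean plus 3 SD, cut at about 45% in these data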
# NF-kB neuron act: activators of NF-kB expression in neurons, primary screen, cell-based, HTS; AID 1239, 2008; fold change at 12.5 µM; actives 1.6% (n = 190,000); human neuronal cells, NF-kB reporter expression; hits give high values; in the data active = fold change above about 3.3
# STAT1 activator: STAT1 signaling activators, primary screen, cell-based, HTS, luciferase reporter; NIH 3T3 STAT1-luciferase reporter, IFN-gamma, luminescence; 100% = IFN-gamma alone, no compound; activation (% of control), % at 5.5 µM; actives 2.6% (n = 200,000); AID 932, 2007;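 active = activation above the screen-wide mean activation plus 3 SD, cut at about 130% in these data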;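 also: raw ratio to IFN-gamma control signal so 100% means no change and 0% no light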
# Wee1 stabilizer: Wee1 degradation inhibitors, primary screen, cell-based, HeLa, Wee1K328M-luciferase, luminescence; HeLa Luc-Wee1K328M stability; 100% = proteasome inhibitor MG132 effect; reporter increase, % at 5 µM; actives 1.2% (n = 220,000); AID 1321, 2008;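 active = activation above the mean of all tested compounds plus 3 SD, set per screening run, cut at about 8.8% in these data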;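 also: cells exposed to compound for 20 h before luminescence read; 0% = DMSO alone and 100% = MG132 at 30 µM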
# Target sequence (P30291 whole entry K328M): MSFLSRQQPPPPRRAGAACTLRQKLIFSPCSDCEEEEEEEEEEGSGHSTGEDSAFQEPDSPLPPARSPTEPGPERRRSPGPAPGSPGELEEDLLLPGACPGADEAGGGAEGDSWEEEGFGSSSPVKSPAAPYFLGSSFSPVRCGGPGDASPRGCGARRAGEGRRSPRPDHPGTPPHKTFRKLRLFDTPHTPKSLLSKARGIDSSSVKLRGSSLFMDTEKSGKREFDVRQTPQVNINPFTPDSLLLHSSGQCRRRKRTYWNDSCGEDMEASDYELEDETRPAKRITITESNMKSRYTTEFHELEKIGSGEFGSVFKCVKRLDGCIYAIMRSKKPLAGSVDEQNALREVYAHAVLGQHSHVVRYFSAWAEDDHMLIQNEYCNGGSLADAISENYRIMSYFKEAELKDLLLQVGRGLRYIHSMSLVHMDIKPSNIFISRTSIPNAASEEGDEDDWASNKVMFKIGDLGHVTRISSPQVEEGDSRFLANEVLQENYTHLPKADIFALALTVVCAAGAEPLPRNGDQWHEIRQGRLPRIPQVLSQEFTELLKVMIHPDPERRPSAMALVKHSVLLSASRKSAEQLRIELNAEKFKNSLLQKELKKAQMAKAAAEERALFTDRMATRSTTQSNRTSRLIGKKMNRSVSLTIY
# APP 5'UTR act: activators of APP 5'UTR luciferase reporter, primary screen, SH-SY5Y cells | SH-SY5Y APP 5'UTR luciferase reporter, luminescence; zero percent = DMSO vehicle wells | actives 1% (n = 190,000) | AID 1276, 2008 | activation, % at 2 µM;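 active = activation above a set limit, based on mean plus 3 SD of controls, cut at about 140% in these data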
# Hsp70 act: Hsp70 transcriptional activators, primary screen, cell-based, HeLa, Hsp70 promoter luciferase, luminescence, 10 µM. HeLa Hsp70 promoter luciferase reporter; scaled: vehicle 0, proteasome-inhibitor control 100%. activation, % at 10 µM. actives 0.04% (n = 200,000);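 active = activation above the mean across all tested compounds plus 3 SD, cutoff set per campaign, cut at about 5.5% in these data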;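 also: 100% = MG132 at 30 µM as the positive control and 0% = DMSO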
# * marks the source's active call; other numbers are inactive results; / = not tested or not shown.
SMILES,APP transl inh,NF-kB neuron act,STAT1 activator,Wee1 stabilizer,APP 5'UTR act,Hsp70 act
S=C(c1ccc(-c2cc(Cl)ccc2Cl)o1)N1CCOCC1,-20,1.1,107,-3,20,0
CC(=O)Nc1cc(C(=O)O)ccc1S(=O)(=O)c1ccc(C)cc1,9,1.1,96,9.2*,-9,0
N#C/C(=C\c1ccc(N2CCCCC2)o1)C(=O)Nc1cccc(Br)c1,-170,1.1,160*,1,170*,0
Cn1cccc/c1=N\c1cccc[n+]1C,/,/,/,2,/,/
CC1CCc2c(sc3ncnc(NS(=O)(=O)c4cccs4)c23)C1 (centres undefined),-31,1.1,106,-1,31,0
COC(=O)Cc1c(O)ccn(C2CC2)c1=O,-2,1.2,94,-2,2,0
O=C(CCCOc1ccccc1)N1CCN(c2ccccc2)CC1,-24,2,131*,-1,24,0
O=C(Cc1ccccc1)Nc1ccccc1C(=O)Nc1ccccc1,4,0.91,91,11*,-4,0
Cc1nc(NC(=O)c2oc3ccccc3c2C)sc1C(=O)N(C)C,-43,2.1,139*,-4,43,0
O=C(CCn1c(=S)[nH]c2ccccc2c1=O)NCCSCc1ccccc1,4,1.4,86,-3,-4,0
CCOC(=O)CC1COCCN1Cc1cn[nH]c1-c1ccc2c(c1)OCO2 (centres undefined),-4,1.2,95,7,5,0
COc1ccc(Nc2n[nH]c(C)c2[N+](=O)[O-])cc1,-35,4.8*,121,0,35,0
CCOC(=O)CN(C(=O)CNC(=O)c1ccco1)C(C(=O)NC1CCCCC1)c1cccs1 (centres undefined),-9,0.79,102,-1,9,0
COc1cc(/C=N/Nc2ccccc2[N+](=O)[O-])ccc1OC(=O)c1ccccc1F,-193,1.7,107,-2,193*,0
COc1ccc(N2CCN(C(=O)CN(c3cccc(Br)c3)S(C)(=O)=O)CC2)cc1,-10,1,101,-4,10,0
CCOC(=O)C1=NN(C(=O)c2ccccc2)C(O)(c2ccc(C)cc2)C1 (centres undefined),-7,1.1,102,15*,7,0
O=C(c1ccco1)N1CCCN(Cc2cn[nH]c2-c2ccc(-c3ccccc3)cc2)CC1,-16,1,115,4,15,1
COc1ccccc1NS(=O)(=O)c1cccc(NC(=O)NCCCl)c1,/,/,/,11*,/,/
COc1ccc(-c2nnc(SCC(=O)Nc3ccc(C)cc3)n2C)cc1,-12,0.94,93,9.8*,12,0
CCC(=O)N(Cc1cc(=O)[nH]c2ccccc12)c1cccc(C)c1,-12,1,103,-1,12,0
Cc1cc2ccccn2c1C(=O)c1ccc([N+](=O)[O-])o1,54*,1,91,0,-54,0
COc1cc(-c2onc3ccc(Br)cc23)cc(OC)c1OC,73*,1.1,93,0,-73,0
Cc1cc(N2CCN(c3ccccc3)CC2)n2ncnc2n1,-26,1,94,-1,26,0
CCCCOc1ccc(C(=O)Nc2cc(C)c(OCC(=O)N3CCOCC3)c(C)c2)cc1,-46,0.8,91,-2,46,0
COc1ccc(-c2csc(NC(=S)NC(=O)/C=C/c3ccco3)n2)cc1OC,75*,1.3,96,-3,-75,0
SMILES,APP transl inh,NF-kB neuron act,STAT1 activator,Wee1 stabilizer,APP 5'UTR act,Hsp70 act
Cn1c(=NC(=O)c2cccc([N+](=O)[O-])c2)sc2ccccc21,-104,4.2*,170*,0,104,0
Cc1cc(=O)[nH]c(N/N=C/c2c(C)nn(-c3ccccc3)c2C)n1,2,0.86,100,0,-3,0
O=C(COC(=O)c1ccc(S(=O)(=O)NCc2ccco2)cc1)c1ccccc1,-3,1,108,0,3,0
COC(=O)c1c(NC(=O)C2CCCCC2C(=O)O)sc2c1CCCCC2 (centres undefined),2,1.6,130*,-1,-2,0
Cc1ccc(S(=O)(=O)N2CCN(C(=O)CCC(=O)NCc3ccc(F)cc3)CC2)cc1,-11,1.1,99,9.4*,11,0
CCCCn1c(Oc2ccc(C(=O)OC)cc2)nc2c1c(=O)n(C)c(=O)n2C,-66,1,100,-3,106,0
Cc1[nH]n2c(=O)c3c(nc2c1-c1ccc(F)cc1)CCCC3,5,1.3,99,8,-5,0
N/C(=N\OC(=O)c1ccc(Cl)cc1)c1cccnc1,-45,2.5,127,2,45,0
CC1CC(O)(Cc2ccccc2)C(C)CN1C (centres undefined),4,1,105,0,-4,0
Cc1cc(=O)[nH]c2cc(Cl)ccc12,-14,1.3,101,-1,14,0
CS(=O)c1ccccc1-c1nc(-c2ccc(Cl)cc2)no1 (centres undefined),-34,2.1,138*,8,34,0
Cc1ccc(/C=C2\Sc3ccccc3C2=O)s1,-28,5.5*,93,5,28,0
CC(=O)N1CCN(C(=S)NCCc2ccccc2)CC1,6,1.6,106,-1,-6,0
O=C(/C=C/c1ccc2c(c1)OCCCO2)c1ccccc1O,-216,3.6*,128,1,216*,0
CCOc1ccccc1-n1c(COc2ccccc2)nnc1SCC(N)=O,52*,1.1,106,-4,-52,0
COC(=O)c1cccc(NC(=O)/C=C/c2cccc([N+](=O)[O-])c2)c1,-20,1,112,0,20,0
COc1ccc(NC(=O)N(Cc2ccc(C)cc2)Cc2cccnc2)c(OC)c1,2,0.85,98,-3,-2,0
COc1ccc(NC(=O)c2cc(C)n(Cc3cccs3)c2C)cc1,/,/,/,8,/,/
O=Cc1cn[nH]c1-c1cccc([N+](=O)[O-])c1,-27,1.1,97,-2,27,0
c1ccc(-c2cnc(CSc3nnc4ccccn34)o2)cc1,-130,2.5,137*,6,130,0
Cc1cc(C)c2c(CCl)cc(=O)oc2c1,94*,/,/,-3,-94,/
O=C(O)c1cc2c([nH]c1=O)CCCC2,-14,0.86,102,-1,14,0
COc1ccc(-n2c(N)c(C(=O)NCC3CCCO3)sc2=S)cc1 (centres undefined),2,1.1,99,10*,-2,-1
CCOc1ccc(N(CC(=O)Nc2ccc(OC)cc2)S(=O)(=O)c2c(C)noc2C)cc1,-11,1.2,96,-1,11,0
CC(C)c1cc(C(=O)Nc2cc(Cl)ccc2O)no1,-139,8.6*,97,1,139*,0
Cn1c(=NC(=O)c2ccco2)sc2ccccc21,-156,4.6*,119,5,156*,0
